Where a name gives a salt, the structure may show the parent alone. ± gives the uncertainty stated by the source.
System: Caenorhabditis elegans N2
Assay: food intake (mean delta OD600 / animal over 72 h) with 50 uM loxapine co-treatment (OD600 units per animal); higher = more food eaten (less suppression of loxapine-induced hyperphagia)
Details: first compound 33 µM, loxapine concentration 50 µM
Description: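 C. elegans N2 adults (FUDR-sterilised, day 1) in 96-well plates fed gamma-irradiated bacteria. Each library drug (MedChemExpress FDA-approved library) at 33 uM was combined with loxapine at 50 uM. Food intake was measured as bacterial clearance: the change in OD600 from day 1 to 72 h, normalised per animal (mean over 14-21 wells of about 10-12 worms). Drugs flagged for bacterial lysis or sickness were excluded by the authors.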

Row | SMILES | food intake
1 | CCOC(=O)[C@H](CCc1ccccc1)N[C@@H](C)C(=O)N1Cc2ccccc2C[C@H]1C(=O)O [quinapril (hydrochloride)] + CN1CCN(C2=Nc3ccccc3Oc3ccc(Cl)cc32)CC1 [loxapine] | 0.0212 ± 0.003
2 | CCN(CC)C(=O)c1cccc(C)c1 + CN1CCN(C2=Nc3ccccc3Oc3ccc(Cl)cc32)CC1 [loxapine] | 0.023 ± 0.0029
3 | Nc1ccc(O)c(C(=O)O)c1 [5-Aminosalicylic acid] + CN1CCN(C2=Nc3ccccc3Oc3ccc(Cl)cc32)CC1 [loxapine] | 0.0212 ± 0.0048
4 | S=c1nc[nH]c2nc[nH]c12 [6-Mercaptopurine] + CN1CCN(C2=Nc3ccccc3Oc3ccc(Cl)cc32)CC1 [loxapine] | 0.0218 ± 0.0028
5 | CC(=O)O[C@H]1CC[C@H]2[C@@H]3CCc4cc(O)ccc4[C@H]3CC[C@]12C [b-estradiol 17-acetate] + CN1CCN(C2=Nc3ccccc3Oc3ccc(Cl)cc32)CC1 [loxapine] | 0.0213 ± 0.0046
6 | CC(C)NCC(O)COc1ccc(CCOCC2CC2)cc1 (stereo not given) [betaxolol (hydrochloride)] + CN1CCN(C2=Nc3ccccc3Oc3ccc(Cl)cc32)CC1 [loxapine] | 0.025 ± 0.003
7 | Clc1ccc(COC(Cn2ccnc2)c2ccc(Cl)cc2Cl)c(Cl)c1 (stereo not given) [miconazole (nitrate)] + CN1CCN(C2=Nc3ccccc3Oc3ccc(Cl)cc32)CC1 [loxapine] | 0.0169 ± 0.005
8 | CC(C)C(=O)c1c(C(C)C)nn2ccccc12 [ibudilast] + CN1CCN(C2=Nc3ccccc3Oc3ccc(Cl)cc32)CC1 [loxapine] | 0.0243 ± 0.0046
9 | Nc1ccc(S(=O)(=O)c2ccc(N)cc2)cc1 [dapsone] + CN1CCN(C2=Nc3ccccc3Oc3ccc(Cl)cc32)CC1 [loxapine] | 0.0216 ± 0.006
10 | COc1ccc(CCN(C)CCCN2CCc3cc(OC)c(OC)cc3CC2=O)cc1OC [zatebradine] + CN1CCN(C2=Nc3ccccc3Oc3ccc(Cl)cc32)CC1 [loxapine] | 0.0232 ± 0.0027
11 | Cc1nc(C)c(Cl)c(O)c1Cl [clopidol] + CN1CCN(C2=Nc3ccccc3Oc3ccc(Cl)cc32)CC1 [loxapine] | 0.0241 ± 0.0032
12 | CCc1ccc(CCOc2ccc(CC3SC(=O)NC3=O)cc2)nc1 (stereo not given) [pioglitazone (hydrochloride)] + CN1CCN(C2=Nc3ccccc3Oc3ccc(Cl)cc32)CC1 [loxapine] | 0.0215 ± 0.0041
13 | CCCC(=O)Nc1ncnc2c1ncn2[C@@H]1O[C@@H]2COP(=O)(O)O[C@H]2[C@H]1OC(=O)CCC [bucladesine (calcium salt)] + CN1CCN(C2=Nc3ccccc3Oc3ccc(Cl)cc32)CC1 [loxapine] | 0.022 ± 0.0033
14 | CC(C)[C@H](N)C(=O)OCCOCn1cnc2c(=O)nc(N)[nH]c21 [valacyclovir (hydrochloride)] + CN1CCN(C2=Nc3ccccc3Oc3ccc(Cl)cc32)CC1 [loxapine] | 0.0213 ± 0.0096
15 | COc1c(N2C[C@@H]3CCCN[C@@H]3C2)c(F)cc2c(=O)c(C(=O)O)cn(C3CC3)c12 [moxifloxacin (hydrochloride)] + CN1CCN(C2=Nc3ccccc3Oc3ccc(Cl)cc32)CC1 [loxapine] | 0.0216 ± 0.0034
16 | O=C1CCc2cc(OCCCCc3nnnn3C3CCCCC3)ccc2N1 [cilostazol] + CN1CCN(C2=Nc3ccccc3Oc3ccc(Cl)cc32)CC1 [loxapine] | 0.0227 ± 0.0031
17 | CN1C(C(=O)Nc2ccccn2)=C(O)c2ccccc2S1(=O)=O [piroxicam] + CN1CCN(C2=Nc3ccccc3Oc3ccc(Cl)cc32)CC1 [loxapine] | 0.0225 ± 0.0032
18 | CCCS(=O)(=O)Nc1ccc(F)c(C(=O)c2c[nH]c3ncc(-c4ccc(Cl)cc4)cc23)c1F [vemurafenib] + CN1CCN(C2=Nc3ccccc3Oc3ccc(Cl)cc32)CC1 [loxapine] | 0.012 ± 0.0047
19 | CN1C(=O)C[C@@H](C(=O)N[C@@H](Cc2c[nH]cn2)C(=O)N2CCC[C@H]2C(N)=O)NC1=O [taltirelin] + CN1CCN(C2=Nc3ccccc3Oc3ccc(Cl)cc32)CC1 [loxapine] | 0.022 ± 0.0034
20 | CC(C(=O)O)c1ccc2c(c1)CC(=O)c1ccccc1S2 (stereo not given) [zaltoprofen] + CN1CCN(C2=Nc3ccccc3Oc3ccc(Cl)cc32)CC1 [loxapine] | 0.0216 ± 0.0032
21 | CC[C@H]1OC(=O)C[C@@H](O)[C@H](C)[C@@H](O[C@@H]2O[C@H](C)[C@@H](O[C@H]3C[C@@](C)(O)[C@@H](O)[C@H](C)O3)[C@H](N(C)C)[C@H]2O)[C@@H](CC=O)C[C@@H](C)C(=O)/C=C/C(C)=C/[C@@H]1CO[C@@H]1O[C@H](C)[C@@H](O)[C@@H](OC)[C@H]1OC [Tylosin (tartrate)] + CN1CCN(C2=Nc3ccccc3Oc3ccc(Cl)cc32)CC1 [loxapine] | 0.021 ± 0.0039
22 | Cc1ccc(C)c(OCCCC(C)(C)C(=O)O)c1 [Gemfibrozil] + CN1CCN(C2=Nc3ccccc3Oc3ccc(Cl)cc32)CC1 [loxapine] | 0.0247 ± 0.0069
23 | O=C([O-])c1ccccc1O.[Na+] [sodium salicylate] + CN1CCN(C2=Nc3ccccc3Oc3ccc(Cl)cc32)CC1 [loxapine] | 0.0224 ± 0.0057
24 | Nc1nccs1 [aminothiazole] + CN1CCN(C2=Nc3ccccc3Oc3ccc(Cl)cc32)CC1 [loxapine] | 0.0243 ± 0.0035
25 | CC=CC(=O)N(CC)c1ccccc1C [crotamiton] + CN1CCN(C2=Nc3ccccc3Oc3ccc(Cl)cc32)CC1 [loxapine] | 0.0223 ± 0.002
